Assay results reported in PubChem BioAssay AID1159580 (chemical genetic matrix, 2015).
Values joined by “and” are separate entries in the source; they are usually repeats but may differ in a detail not shown here. Equal values may be shown once. Hit rate of the full screen: of about 5,500 compounds, about 2,000 (36%) were called active. Roughly 18% stayed inconclusive and do not appear here. Cut-off read from the data, not from the text of the source: active = normalized growth mostly below about 0.91 (no sharp cut-off); inconclusive = no clear call, values can overlap the other calls; inactive = mostly above about 0.92. Some of the results follow.

Assay: chemical genetic growth profiling, strain panel (AID 1159580);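 note: tested at 20 µM; growth read once vehicle control cultures reached saturation at 30 °C; 1 = growth at the plate median or of vehicle wells; lower values mean less growth of the strain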
Conditions: S. cerevisiae deletion strains, growth OD

Measured: normalized growth

CCCC(=O)O[C@]1(C(=O)CO)CCC2[C@@H]3CCC4=CC(=O)CC[C@]4(C)C3[C@@H](O)C[C@@]21C (stereo not given in full)
inactive: locus YAL013W, strain DEP1, active compounds read low 1.01 | locus YAL021C, strain ccr4, active compounds read low 0.997 | locus YAL026C, strain drs2, active compounds read low 1.02 | locus YAL030W, strain snc1, active compounds read low 1 | locus YBL061C, strain skt5, active compounds read low 1 | locus YBR009C, strain hhf1, active compounds read low 1 | locus YBR021W, strain FUR4, active compounds read low 1.02 | locus YBR023C, strain chs3, active compounds read low 1 | locus YBR171W, strain sec66, active compounds read low 1.01 | locus YBR229C, strain ROT2, active compounds read low 1.02 | locus YBR231C, strain swc5, active compounds read low 1 | locus YBR279W, strain paf1, active compounds read low 0.996 | locus YCL011C, strain gbp2, active compounds read low 1.01 | locus YCL016C, strain dcc1, active compounds read low 1.01 | locus YCL029C, strain bik1, active compounds read low 0.983 | locus YCL061C, strain MRC1, active compounds read low 1 | locus YCL069W, strain vba3, active compounds read low 1 | locus YCR088W, strain abp1, active compounds read low 1.01 | locus YDL005C, strain med2, active compounds read low 1.01 | locus YDL035C, strain GPR1, active compounds read low 0.997 | locus YDL040C, strain nat1, active compounds read low 1.01 | locus YDL074C, strain BRE1, active compounds read low 1.01 | locus YDL101C, strain DUN1, active compounds read low 1.01 | locus YDL134C, strain PPH21, active compounds read low 1.01 | locus YDL185W, strain tfp1, active compounds read low 0.965 | locus YDL192W, strain arf1, active compounds read low 0.98 | locus YDR001C, strain nth1, active compounds read low 1.01 | locus YDR069C, strain doa4, active compounds read low 1.01 | locus YDR101C, strain arx1, active compounds read low 1.01 | locus YDR137W, strain rgp1, active compounds read low 1.01 | locus YDR150W, strain NUM1, active compounds read low 1.01 | locus YDR159W, strain sac3, active compounds read low 0.998 | locus YDR162C, strain NBP2, active compounds read low 0.991 | locus YDR195W, strain ref2 0.99 | locus YDR297W, strain sur2, active compounds read low 1.01 | locus YDR318W, strain mcm21, active compounds read low 1 | locus YDR334W, strain swr1, active compounds read low 1.02 | locus YDR335W, strain msn5, active compounds read low 1 | locus YDR388W, active compounds read low 0.976 | locus YDR392W, strain spt3, active compounds read low 1.01 | locus YDR502C, strain sam2, active compounds read low 0.981 | locus YEL003W, strain gim4, active compounds read low 1.01 | locus YEL037C, strain rad23, active compounds read low 1 | locus YEL061C, strain CIN8 (second series), active compounds read low 1.01 | locus YEL061C, strain CIN8, active compounds read low 1 | locus YER015W, strain faa2, active compounds read low 1.01 | locus YER016W, strain bim1, active compounds read low 1.01 | locus YER110C, active compounds read low 0.946 | locus YER111C, strain swi4, active compounds read low 1.01 | locus YER155C, strain BEM2 (second series), active compounds read low 1.01 | locus YER155C, strain BEM2, active compounds read low 1.02 | locus YER167W, strain BCK2, active compounds read low 1.01 | locus YFR010W, strain ubp6, active compounds read low 1.01 | locus YGL078C, strain dbp3, active compounds read low 0.978 | locus YGL086W, strain mad1, active compounds read low 0.99 | locus YGL167C, strain pmr1, active compounds read low 1.01 | locus YGL173C, strain kem1, active compounds read low 1 | locus YGL227W, strain vid30, active compounds read low 1.02 | locus YGL240W, strain doc1, active compounds read low 1.01 | locus YGL248W, strain PDE1, active compounds read low 1.02 | locus YGL253W, strain hxk2, active compounds read low 1.01 | locus YGR135W, strain pre9, active compounds read low 0.939 | locus YGR229C, strain SMI1, active compounds read low 0.987 | locus YGR252W, strain gcn5, active compounds read low 0.94 | locus YHR013C, strain ard1, active compounds read low 1.01 | locus YHR027C, strain rpn1, active compounds read low 1 | locus YHR030C, strain SLT2, active compounds read low 1.01 and 1.04 | locus YHR079C, strain IRE1 (second series), active compounds read low 0.997 | locus YHR079C, strain IRE1, active compounds read low 1.05 | locus YHR094C, strain hxt1, active compounds read low 0.984 | locus YHR129C, strain ARP1, active compounds read low 1.01 | locus YHR142W, strain chs7, active compounds read low 1.02 | locus YHR200W, strain rpn10, active compounds read low 0.994 | locus YIL066C, strain RNR3, active compounds read low 1.02 | locus YIL073C, strain SPO22, active compounds read low 0.867 | locus YIL125W, strain kgd1, active compounds read low 0.994 | locus YIR030C, strain dcg1, active compounds read low 0.994 | locus YJL092W, strain hpr5, active compounds read low 1.01 | locus YJL095W, strain BCK1 (second series), active compounds read low 1 | locus YJL095W, strain BCK1, active compounds read low 1.01 and 1.05 | locus YJL115W, strain asf1, active compounds read low 1.02 | locus YJL129C, strain trk1, active compounds read low 1.01 | locus YJL134W, strain LCB3, active compounds read low 1.01 | locus YJL154C, strain vps35, active compounds read low 1.01 | locus YJL164C, strain tpk1, active compounds read low 1.01 | locus YJL166W, strain qcr8, active compounds read low 1.01 | locus YJL168C, strain set2, active compounds read low 0.976 | locus YJL187C, strain SWE1 (second series), active compounds read low 1.01 | locus YJL187C, strain SWE1, active compounds read low 1 | locus YJR043C, strain POL32, active compounds read low 0.992
